Assay results taken from the supplement of paper PMC10681739.

These sequences were tested against RUNX1 (UniProt Q01196) (assay: RUNX1 binding intensity (PBM fluorescence) in presence of ETS1, normalised to RUNX1-only experiment (arbitrary fluorescence units); higher = stronger binding). Settings: RUNX1 concentration 2 nM; ETS1 concentration 25 nM.
Procedure: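 Cooperative gcPBM on 36-bp genomic probes with neighbouring ETS1 and RUNX1 sites. Recombinant human RUNX1 (2 nM) was incubated alone or with ETS1 (25 nM) and detected with anti-RUNX1 antibody plus Alexa488 secondary. Values are medians over 4 replicate spots; the RUNX1+ETS1 data were normalised to the RUNX1-only data. The probes sit in constant array flanks that are not printed.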
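Also: Full-length recombinant human ETS1 or RUNX1 bound to double-stranded 36-bp genomic probes on microarrays, detected by protein-specific primary antibody and Alexa488 secondary, spot fluorescence as median of four replicate spots.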

Chain of RUNX1 (Q01196 whole entry): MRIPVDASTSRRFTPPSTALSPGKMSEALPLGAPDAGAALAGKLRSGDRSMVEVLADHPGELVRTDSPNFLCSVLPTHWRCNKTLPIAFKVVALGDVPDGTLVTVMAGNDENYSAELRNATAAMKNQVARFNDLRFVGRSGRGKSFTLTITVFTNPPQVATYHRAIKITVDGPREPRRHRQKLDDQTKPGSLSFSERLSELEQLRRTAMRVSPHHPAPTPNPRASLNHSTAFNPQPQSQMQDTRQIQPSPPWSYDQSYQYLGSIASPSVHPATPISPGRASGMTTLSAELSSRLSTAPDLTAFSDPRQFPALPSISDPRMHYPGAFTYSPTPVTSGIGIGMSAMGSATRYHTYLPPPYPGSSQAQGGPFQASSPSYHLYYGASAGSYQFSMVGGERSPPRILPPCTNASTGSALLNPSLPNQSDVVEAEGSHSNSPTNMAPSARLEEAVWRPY

In order of rising RUNX1 binding intensity:
1. ATGCCTTCTTCCAGAGGATGTGGTCGCTACTAGTGG  868
2. GCTTCTGAGGAAGTGCGTTTTGTGGGTAGGTGGAGT  878
3. CAGGCTCGCCACAGGGGAAGTGGTTAGGGCGGGTCC  890
4. AGAATCGCATCAGGATGTGGTGAGGGAGCACATTTG  969
5. AGCAGGAAGTATGTTGAAAGTCATAACCACAGCAAA  1020
6. TCCGGAAGTGGCACTGATGGGCGCCTGCGGCGGGGG  1030
7. TTGCCATTCCAGGAAATGAGCTTACCACATTGACTG  1070
8. CCCTTGCCAGAGGAAGCCACTGCCACCGCAGAAGCA  1080
9. TCTCCCGGAACTGCTCCTTCACCATGATGACCGCTG  1090
10. GGTGTGTTCTGGGGAGGAAGTGGGTTTTCAGGTTGT  1120
11. GACTTTTACGGAAATAGCAGTCCAAAACCGCGTCTA  1170
12. TGCAAAAAAACAGGAAACACCCAGCCGCAAATTATA  1230
13. CAGCTGACAGGAAGGAGAGAACCACAGACAGTGCGA  1260
14. ACTCCAGAGGAAGTGGCAAGACGAGCGCGGTAACGG  1330
15. AGGGCATAAACAGGATGTGGTGTTGGATGAAACCTT  1360
16. CCTTGCTACAGGATGTTTTGACCACGAGCCCAGGAG  1390
17. CCTGGTCCGGAAGCGCTGTCCCCGCCTCCCGCATAG  1430
18. ACCTTGCCTAGAGGAAGTGGTTTTTCGAATCTGAGT  1540
19. TCCCCTCTCCCCATCCGCCCGAGACCACAGCCACTC  1570
20. TGCAGTCGTGAAAAAGGAAGTGGTTAAAGTGGCTAC  1600
21. GCCAACAGGAAGCTGGAAGCCAACCGCACTGTGTGC  1670
22. GCCGGCGGCCGGAAGTCTATCCCGCAGAAGCGCAGC  1900
23. TCTCTATGGTTTCCGTTGGGTGTGTGGTTTTTTTGT  2050
24. CCACCGTCCCCGGAAATAACCGCGCCTGCCTCTCAA  2090
25. CATTCAGTAAAAGGATGTGGTTTAGAACAGATGAAA  2150
26. ATAGTCTCTTCCTGTGTTGCAAACCACAGGTCCACC  2300
27. AACAGACAGGATGTGGCCTCTGCCAAAACCACCATC  2310
28. AGGCTTCCGGCCACGCCCCCTTCCCGCGGTTGCTAG  2360
29. CGCCGAACTTCCGGCAGTAAATTCCGTGGTTTCCCT  2400
30. GAATGGCGGATGTGGCTGGGGAGAGAAAGCCGCAGA  2610
31. TCAGGGGTGGGAGGAAGTGGTTAGGATCAGCCTGGG  2680
32. ACAATAACAGGAAGTGGTGGGGACTGCGGTGACCTG  3340
33. AGCTAGGACAGGATGTGAAAACCACACTGACAAAGT  3510
34. TGAGCACAGTATTTCCTGTGGTTTCTATTGCATTTC  3540
35. GCCACACTTCCGGCGGGGCTGCGACCGCAGAGGGGC  3600
36. GTTCCTTTGAAAGCAGGATGTGGTTTGCCCCAGCTT  3730
37. CCGGGCGCCACTTCCGGTCCCCGTGGTCACGTGACC  3740
38. AAGTTGATTTCCGGGTAGTCTGTGGTTTCCTAATCA  3880
39. TGGCAGAGCACATCCTGTGCGGTTTTCAGTTTTGCT  5430
40. AGAGACAGCGGGCGGAAACCGCAGAAAAAGTTGAAA  14200
